Shown are actives, neighbours in structure and some others; about 2.3% of the full set was active somewhere.
CHO-K1 Ca antag: counter-screen for M1 antagonists: effect in parental CHO-K1 cells; ATP-induced calcium, Fluo-8 fluorescence; inhibition, % at 3 µM; 360,000 compounds, 0.6% hits;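 active = inhibition above a per-plate cutoff, the plate's mean sample inhibition plus 3 SD, cut at about 24% in these data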;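 note: 0% = DMSO plus EC80 ATP and 100% = DMSO alone without ATP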
CHRM1 agonist: human M1 muscarinic receptor agonism; CHO-K1 hM1, Fluo-8 calcium fluorescence, agonist mode; 0% DMSO, 100% acetylcholine EC100; P11229; 360,000 compounds, 0.33% hits; activation, % at 3 µM;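 active = activation above the run's mean compound activation plus 3 SD, cut at about 16% in these data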;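 note: peak over basal fluorescence ratio within a 140 s kinetic read after compound addition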
Target sequence (P11229 whole entry, looked up): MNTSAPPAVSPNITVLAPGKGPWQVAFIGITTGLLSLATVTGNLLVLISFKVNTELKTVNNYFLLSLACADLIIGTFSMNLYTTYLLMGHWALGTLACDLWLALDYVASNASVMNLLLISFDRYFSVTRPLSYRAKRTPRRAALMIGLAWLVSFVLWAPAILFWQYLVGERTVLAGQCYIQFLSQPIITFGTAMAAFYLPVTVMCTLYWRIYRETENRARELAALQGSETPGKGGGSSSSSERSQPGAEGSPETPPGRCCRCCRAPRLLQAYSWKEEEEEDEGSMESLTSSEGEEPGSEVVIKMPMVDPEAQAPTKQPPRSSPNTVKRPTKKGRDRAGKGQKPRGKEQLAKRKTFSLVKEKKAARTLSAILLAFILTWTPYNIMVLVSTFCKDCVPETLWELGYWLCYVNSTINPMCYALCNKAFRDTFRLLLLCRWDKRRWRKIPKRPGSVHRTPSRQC
M1 ag parental: counter-screen for M1 agonists: effect in parental CHO-K1 cells; Fluo-8 calcium fluorescence; scaled to maximal ATP response, vehicle zero; activation, % at 3 µM; 360,000 compounds, 0.48% hits; in the data active = activation above about 15%;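 note: untransfected CHO-K1 host cells lacking M1 receptor as counterscreen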
CHRM1 PAM: human CHRM1 positive allosteric modulation; P11229; CHO-K1 hM1, Fluo-8 calcium fluorescence, ACh EC20; 0% = ACh EC20, 100% = maximal ACh; activation, % at 3 µM; 360,000 compounds, 0.088% hits; AID 588819; in the data active = activation above about 19%, passing the limit was not always enough
M1 PAM parental: counter-screen for M1 PAMs: effect in parental CHO-K1 cells. activation, % at 3 µM. ATP EC20, Fluo-8 calcium fluorescence; 0% at ATP EC20, 100% at ATP max. 360,000 compounds, 0.02% hits. AID 602247;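 active = activation above the run cutoff, the mean activation of all test compounds plus 3 SD, cut at about 40% in these data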;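 note: peak over basal fluorescence ratio in a 140 s read after ATP addition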
M1 antag: antagonists of human M1 muscarinic receptor. CHO-K1 hM1, Fluo-8 calcium fluorescence, ACh EC80 antagonist. P11229. inhibition, % at 3 µM. AID 588852. 360,000 compounds, 1.3% hits;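 active = percent inhibition above its own plate's cutoff, namely the mean of that plate's compound wells plus 3 SD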;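 note: peak over basal fluorescence ratio during 140 s after agonist addition; 0% = ACh EC80 plus DMSO and 100% = DMSO alone without agonist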
* = called active by the depositor; . = no result given.

SMILES	CHO-K1 Ca antag	CHRM1 agonist	M1 ag parental	CHRM1 PAM	M1 PAM parental	M1 antag
O=c1[nH]c(=O)n(Cc2ccccc2)c(O)c1C=NCCN1CCNCC1	-13	-12	0	-28	2	33*
C[C@](N)(CCP(=O)(O)O)C(=O)O	25*	-2	0	2	-11	-21
CCN1CCC(NCC2CCCCC2)CC1	-4	-6	0	7	-6	-4
COc1ccc(C(=O)C2CCCN(C3CSCCSC3)C2)cc1OC (stereo not drawn)	-16	-7	1	-26	22	97*
O=C(CCc1ccccc1)N1Cc2cc(-c3ccccc3)ccc2-n2nncc2C1	22	-4	2	-7	-6	4
O=C1CN=C(c2cccc(Br)c2)c2cc(Br)ccc2N1	4	0	0	1	-33	13
C/C=C/CC#N	-17	0	0	10	9	-13
C[N+]1(C)[C@@H]2CC[C@H]1CC(OC(=O)[C@@H](CO)c1ccccc1)C2 (stereo partly drawn)	18	-9	0	-29	-7	102*
CCC(=NCCc1c[nH]c2ccccc12)c1c(O)n(C)c(=O)n(C)c1=O	24*	3	16*	-15	0	26*
C[C@]12CCC3[C@@H](CCC4=CC(=O)CC[C@@]43C=O)C1CCC2=O (stereo partly drawn)	-7	-1	1	9	-7	0
C[N+]1(C)[C@@H]2CC[C@H]1CC(OC(=O)C(c1ccccc1)c1ccccc1)C2 (stereo partly drawn)	3	-8	6	-32	-3	101*
COc1cccc(N2CCN(Cc3ccc(Cl)cc3)CC2)c1	-8	-8	0	1	13	-12
Cc1ccccc1C(=O)N1CC1C (stereo not drawn)	-9	-2	0	11	6	-15
O=C1NCN(c2ccccc2)C12CCN(C(c1ccccc1)c1nnnn1-c1ccc3c(c1)OCCO3)CC2 (stereo not drawn)	6	17*	1	20	0	5
C[N+](C)(C)CCOC(=O)CBr	-9	20*	1	7	18	-34
Clc1ccccc1CNC1CN2CCC1CC2 (stereo not drawn)	1	-10	0	-20	7	39*
C[C@]12CCC(=O)C=C1C=CC1C2CC[C@@]2(C)C1CC[C@@H]2O (stereo partly drawn)	-5	-2	0	0	1	-4
CCOP(=O)(OCC)C1(O)C(=O)Nc2ccc(Br)cc21 (stereo not drawn)	2	-8	0	6	15	-5
COc1ccc(Cl)cc1C(=O)C1CCCN(CCO)C1 (stereo not drawn)	-6	-15	0	11	18	8
CC1CCOC(=O)C=CC=CC(=O)OC2CC3OC4C5OC5(C)C(O)CC4(COC(=O)C1O)C2(C)C31CO1 (stereo not drawn)	-15	-2	1	5	23	-19
CC(C)(C)C(=O)Cn1c(NCCCl)nc2ccccc21	-7	-12	1	13	25	-9
COc1cc(C(=O)OC2C[C@H]3CC[C@@H](C2)N3)ccc1O (stereo partly drawn)	-14	-10	0	-27	14	95*
COc1cccc(C2CC3C(=O)C=CC2N3Cc2ccccc2)c1 (stereo not drawn)	4	-2	6	-3	-7	3
C[C@H]1CC[C@H]2NCCN[C@H]2C1	-6	2	0	17	17	-9
CCCCCCOc1ccc(CN2CCN(CCO)CC2)cc1	-10	-13	3	-19	13	23
SMILES	CHO-K1 Ca antag	CHRM1 agonist	M1 ag parental	CHRM1 PAM	M1 PAM parental	M1 antag
CN1CCC(=O)N(CCN=[N+]=[N-])CC1	-1	-7	0	2	-7	0
CCCCCCn1c(O)c(C=NCCN2CCOCC2)c(=O)[nH]c1=O	7	-8	17*	12	10	-7
COC(=O)C1=C(c2ccc(OC(F)(F)F)cc2)C[C@@H]2CC[C@H]1N2C(=O)NC1CC1	7	-3	0	-10	-12	17
COC(=O)C1=COC(C)C2CN3CCc4c([nH]c5cc(OC)ccc45)C3CC12 (stereo not drawn)	2	-12	1	0	-2	-5
Cn1c(=O)n(CC(=O)N2CCC3(CC2)OCCO3)c(=O)c2ccccc21	-19	3	0	25*	18	-64
CCOC(C(=O)OCCC[N+](C)(CC)CC)(c1ccccc1)c1ccccc1	-10	-15	1	-35	7	98*
O=c1[nH]c(=O)n(CCC2=CCCCC2)c(O)c1/C=N/N1CCOCC1	25*	-2	0	0	-24	-4
O=C(Nc1ccncc1)c1cccn(Cc2ccccc2)c1=O	11	-12	32*	-1	-12	8
CN(CC1COc2ccccc2O1)c1nc(-c2cccnc2)nc2ccccc12 (stereo not drawn)	-4	0	3	-13	-4	30*
N#Cc1c(N2CCNCC2)nc(-c2ccco2)c2c1CCCC2	16	-4	0	8	-24	-12
C1CN(P2(N3CC3)=NP(N3CC3)(N3CC3)=NP(N3CC3)(N3CC3)=N2)CCO1 (stereo not drawn)	-17	-2	1	7	28	-6
CCS(=O)(=O)Nc1cccc(C(=C2CCCCC2)c2cnc[nH]2)c1	-21	-8	0	4	24	-30
CC(C)CNC(=O)/C=C/C=C/CCCCCC/C=C/c1ccc2c(c1)OCO2	-1	-1	0	3	17	-6
c1ccc2c(c1)[nH]c1cnccc12	25*	-5	1	-1	-13	-21
COc1cccc(C(c2nnnn2-c2ccc3c(c2)OCCO3)N2CCC(n3c(=O)[nH]c4ccccc43)CC2)c1OC (stereo not drawn)	-6	20*	6	2	31	16
CC(Cc1ccccc1Sc1ccc(O)cc1)N(C)C (stereo not drawn)	-3	-4	2	-23	9	83*
O=P(Oc1ccc(-c2ccccc2)cc1)(N1CC1)N1CC1	-7	0	1	5	8	-17
COC(=O)c1ccc(N2CCN(C)CC2)c([N+](=O)[O-])c1	5	-13	19*	-2	10	2
O=C(COC(=O)Cc1ccccc1)NC12CC3CC(CC(C3)C1)C2	-3	-1	0	2	-1	-21
CN1CCC(N(C)c2nc(-c3ccc([N+](=O)[O-])cc3)nc3ccccc23)CC1	-11	-2	2	-4	19	-3

Screening results from PubChem BioAssay.
